Measurements as given in PubChem BioAssay AID1159580 (chemical genetic matrix, 2015).
The whole screen tested about 5,500 compounds, of which about 2,000 (36%) were called active. Not shown: some 18% with an inconclusive outcome. Rule as the data show it: active = normalized growth mostly below about 0.91 (no sharp cut-off); inconclusive = no clear call, values can overlap the other calls; inactive = mostly above about 0.92. The list shows a part of the results.

Experiment: chemical genetic growth profiling, strain panel (AID 1159580);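 also: tested at 20 µM; growth read once vehicle control cultures reached saturation at 30 °C; 1 = growth at the plate median or of vehicle wells; lower values mean less growth of the strain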
Conditions: growth OD

Measured: normalized growth

O=C(O[C@@H]1Cc2c(O)cc(O)cc2O[C@@H]1c1cc(O)c(=O)c2c(O)c(O)cc([C@H]3Oc4cc(O)cc(O)c4C[C@H]3OC(=O)c3cc(O)c(O)c(O)c3)c2c1)c1cc(O)c(O)c(O)c1
active: S. cerevisiae deletion strains, locus YJR075W, strain HOC1, stronger effect = lower value 0.753 | S. cerevisiae deletion strains, locus YKL160W, strain elf1, stronger effect = lower value 0.71 | S. cerevisiae deletion strains, locus YKL190W, strain CNB1, stronger effect = lower value 0.637 | S. cerevisiae deletion strains, locus YKR091W, strain srl3, stronger effect = lower value 0.927 | S. cerevisiae deletion strains, locus YLL001W, strain dnm1, stronger effect = lower value 0.614 | S. cerevisiae deletion strains, locus YLL026W, stronger effect = lower value 0.553 | S. cerevisiae deletion strains, locus YLL041C, strain sdh2, stronger effect = lower value 0.661 | S. cerevisiae deletion strains, locus YLR027C, strain aat2, stronger effect = lower value 0.407 | S. cerevisiae deletion strains, locus YLR039C, strain RIC1, stronger effect = lower value 0.598 | S. cerevisiae deletion strains, locus YLR058C, strain SHM2, stronger effect = lower value 0.525 | S. cerevisiae deletion strains, locus YLR221C, strain rsa3, stronger effect = lower value 0.573 | S. cerevisiae deletion strains, locus YLR258W, strain gsy2, stronger effect = lower value 0.523 | S. cerevisiae deletion strains, locus YLR262C, strain YPT6 (second series), stronger effect = lower value 0.539 | S. cerevisiae deletion strains, locus YLR268W, strain sec22, stronger effect = lower value 0.81 | S. cerevisiae deletion strains, locus YLR320W, strain mms22, stronger effect = lower value 0.619 | S. cerevisiae deletion strains, locus YLR330W, strain CHS5, stronger effect = lower value 0.898 | S. cerevisiae deletion strains, locus YLR342W, strain FKS1 (second series), stronger effect = lower value 0.449 | S. cerevisiae deletion strains, locus YLR342W, strain FKS1, stronger effect = lower value 0.447 | S. cerevisiae deletion strains, locus YLR357W, strain rsc2, stronger effect = lower value 0.602 | S. cerevisiae deletion strains, locus YLR370C, strain arc18, stronger effect = lower value 0.499 | S. cerevisiae deletion strains, locus YLR371W, strain rom2, stronger effect = lower value 0.849 | S. cerevisiae deletion strains, locus YLR384C, strain iki3, stronger effect = lower value 0.713 | S. cerevisiae deletion strains, locus YLR418C, strain cdc73, stronger effect = lower value 0.583 | S. cerevisiae deletion strains, locus YML016C, strain PPZ1, stronger effect = lower value 0.482 | S. cerevisiae deletion strains, locus YML120C, strain ndi1, stronger effect = lower value 0.634 | S. cerevisiae deletion strains, locus YMR058W, strain fet3, stronger effect = lower value 0.101 | S. cerevisiae deletion strains, locus YMR129W, stronger effect = lower value 0.604 | S. cerevisiae deletion strains, locus YMR205C, strain PFK2, stronger effect = lower value 0.353 | S. cerevisiae deletion strains, locus YMR231W, strain pep5, stronger effect = lower value 0.158 | S. cerevisiae deletion strains, locus YMR263W, strain SAP30, stronger effect = lower value 0.723 | S. cerevisiae deletion strains, locus YMR307W, strain GAS1, stronger effect = lower value 0.481 | S. cerevisiae deletion strains, locus YNL067W, strain RPL9B, stronger effect = lower value 0.699 | S. cerevisiae deletion strains, locus YNL071W, strain lat1, stronger effect = lower value 0.607 | S. cerevisiae deletion strains, locus YNL128W, strain TEP1, stronger effect = lower value 0.351 | S. cerevisiae deletion strains, locus YNL153C, strain GIM3, stronger effect = lower value 0.741 | S. cerevisiae deletion strains, locus YNL209W, strain ssb2, stronger effect = lower value 0.149 | S. cerevisiae deletion strains, locus YNL233W, strain BNI4, stronger effect = lower value 0.768 | S. cerevisiae deletion strains, locus YNL248C, strain rpa49, stronger effect = lower value 0.863 | S. cerevisiae deletion strains, locus YNL322C, strain KRE1 (second series), stronger effect = lower value 0.857 | S. cerevisiae deletion strains, locus YNL322C, strain KRE1, stronger effect = lower value 0.569 | S. cerevisiae deletion strains, locus YNR049C, strain mso1, stronger effect = lower value 0.913 | S. cerevisiae deletion strains, locus YOL006C, strain TOP1, stronger effect = lower value 0.216 | S. cerevisiae deletion strains, locus YOR001W, strain rrp6, stronger effect = lower value 0.57 | S. cerevisiae deletion strains, locus YOR061W, strain CKA2, stronger effect = lower value 0.848 | S. cerevisiae deletion strains, locus YOR069W, strain VPS5, stronger effect = lower value 0.891 | S. cerevisiae deletion strains, locus YOR070C, strain gyp1, stronger effect = lower value 0.495 | S. cerevisiae deletion strains, locus YOR080W, strain dia2, stronger effect = lower value 0.286 | S. cerevisiae deletion strains, locus YOR083W, strain WHI5, stronger effect = lower value 0.543 | S. cerevisiae deletion strains, locus YOR106W, strain vam3, stronger effect = lower value 0.119 | S. cerevisiae deletion strains, locus YOR184W, strain ser1, stronger effect = lower value 0.857 | S. cerevisiae deletion strains, locus YOR265W, strain rbl2, stronger effect = lower value 0.658 | S. cerevisiae deletion strains, locus YOR270C, strain vph1, stronger effect = lower value 0.223 | S. cerevisiae deletion strains, locus YOR290C, strain snf2, stronger effect = lower value 0.496 | S. cerevisiae deletion strains, locus YPL051W, strain arl3, stronger effect = lower value 0.263 | S. cerevisiae deletion strains, locus YPL055C, strain LGE1, stronger effect = lower value 0.473 | S. cerevisiae deletion strains, locus YPL078C, strain atp4, stronger effect = lower value 0.705 | S. cerevisiae deletion strains, locus YPL106C, strain sse1, stronger effect = lower value 0.593 | S. cerevisiae deletion strains, locus YPL240C, strain hsp82, stronger effect = lower value 0.679 | S. cerevisiae deletion strains, locus YPL241C, strain CIN2, stronger effect = lower value 0.922 | S. cerevisiae deletion strains, strain wtn01, stronger effect = lower value 0.808 | S. cerevisiae strains, strain wild type, stronger effect = lower value 0.491
inactive: S. cerevisiae deletion strains, locus YKL009W, strain mrt4, stronger effect = lower value 1.06 | S. cerevisiae deletion strains, locus YKL068W, stronger effect = lower value 1.04 | S. cerevisiae deletion strains, locus YKL085W, strain MDH1 (second series), stronger effect = lower value 1.05 | S. cerevisiae deletion strains, locus YKL085W, strain MDH1, stronger effect = lower value 1.05 | S. cerevisiae deletion strains, locus YKR001C, strain vps1, stronger effect = lower value 0.979 | S. cerevisiae deletion strains, locus YKR026C, strain gcn3, stronger effect = lower value 0.971 | S. cerevisiae deletion strains, locus YLR102C, strain apc9, stronger effect = lower value 1.04 | S. cerevisiae deletion strains, locus YLR113W, strain HOG1, stronger effect = lower value 1.12 | S. cerevisiae deletion strains, locus YLR262C, strain YPT6, stronger effect = lower value 0.69 | S. cerevisiae deletion strains, locus YML032C, strain rad52, stronger effect = lower value 1.05 | S. cerevisiae deletion strains, locus YML124C, strain tub3, stronger effect = lower value 1.02 | S. cerevisiae deletion strains, locus YMR078C, strain ctf18, stronger effect = lower value 1.02 | S. cerevisiae deletion strains, locus YMR125W, strain sto1, stronger effect = lower value 1.04 | S. cerevisiae deletion strains, locus YMR223W, strain ubp8, stronger effect = lower value 0.979 | S. cerevisiae deletion strains, locus YNL183C, strain NPR1, stronger effect = lower value 0.983 | S. cerevisiae deletion strains, locus YNL250W, strain rad50, stronger effect = lower value 1.02 | S. cerevisiae deletion strains, locus YNL271C, strain bni1, stronger effect = lower value 1.03 | S. cerevisiae deletion strains, locus YNL298W, strain CLA4, stronger effect = lower value 1.03 | S. cerevisiae deletion strains, locus YNL307C, strain MCK1, stronger effect = lower value 1.04 | S. cerevisiae deletion strains, locus YNR052C, strain pop2, stronger effect = lower value 0.975 | S. cerevisiae deletion strains, locus YOL012C, strain htz1 0.378 | S. cerevisiae deletion strains, locus YOL147C, strain pex11, stronger effect = lower value 1.01 | S. cerevisiae deletion strains, locus YOR136W, strain idh2, stronger effect = lower value 0.99 | S. cerevisiae deletion strains, locus YOR144C, strain elg1, stronger effect = lower value 1.01 | S. cerevisiae deletion strains, locus YOR231W, strain MKK1, stronger effect = lower value 1.04 | S. cerevisiae deletion strains, locus YOR316C, strain cot1, stronger effect = lower value 1.04 | S. cerevisiae deletion strains, locus YPL256C, strain CLN2, stronger effect = lower value 1.15 | S. cerevisiae deletion strains, locus YPR119W, strain clb2, stronger effect = lower value 1.03 | S. cerevisiae deletion strains, locus YPR141C, strain kar3, stronger effect = lower value 1.03 | S. cerevisiae deletion strains, locus YPR163C, strain tif3, stronger effect = lower value 1.02 | S. cerevisiae deletion strains, locus YPR167C, strain met16, stronger effect = lower value 1.02
